# Measurements: PubChem BioAssay (NCI)
# Values joined by “and” are separate entries in the source; they are usually repeats but may differ in a detail not shown here. Equal entries are not always repeated. This is part of a sample that, as a whole, favours compounds with a hit. Of some 83,000 tested, about 20% had one in any assay.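 Interpretation: 100, growth as untreated; towards 0, rising growth inhibition; 0, no net growth; 0 to -100, cell death. Compounds scoring below 10 were considered active.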 Active and inactive are the calls of the source.
# Tested on: MDA-MB-468 breast
# Assay: NCI-60 one-dose screen, 48 h (100 = growth as untreated, 0 = no growth, -100 = all killed)
# Conditions: 10 µM unless noted
row,SMILES,growth
1,CC(CC(=O)c1ccccc1)c1ccccc1 (stereo not given),96.5% (inactive)
2,O=C(Nc1cccc([N+](=O)[O-])c1)c1ccc(Cl)c(Cl)c1,64.2% (inactive)
3,CCCCCCCCCCCCCCCCCCNC(=O)[C@H]1CSC(c2cccs2)N1 (stereo not given in full),60.8% (inactive)
4,CC(CN1CCCCC1)C(=O)c1ccccc1 (stereo not given),105% (inactive)
5,CCNc1cc(-c2cccc(OC(F)(F)F)c2)nc2ccc(N3CCCC3)cc12,-34.9% (active)
6,Cc1cc(Nc2cccc(F)c2)nc(NCc2ccccc2)n1,16.2% (inactive)
7,CCC(C)[C@H](NC(C)=O)C(=O)N[C@@H](CCCNC(=N)N)C(=O)N[C@@H](CCCCN)C(=O)N[C@@H](CC1CCC(O)CC1)C(=O)NC(C(=O)N[C@@H](CCSC)C(=O)N[C@@H](CCCNC(=N)N)C(=O)N[C@@]1(C)CCC/C=C\CCC[C@@](C)(C(=O)NC(C(=O)N[C@@H](CCC(=O)O)C(=O)N[C@@H](CC(C)C)C(=O)N[C@H](C(=O)N[C@@H](CCC(=O)O)C(N)=O)C(C)C)[C@@H](C)O)NC(=O)[C@H](CCC(N)=O)NC(=O)[C@H](CC(C)C)NC(=O)[C@H](CC(C)C)NC1=O)[C@@H](C)O (stereo not given in full),99.7% (inactive)
8,CC(C)(C)c1ccc(OP(=S)(N/N=C/c2ccccc2O)Oc2ccc(C(C)(C)C)cc2)cc1,35.4% (inactive)
9,CC(C)CNCC(=O)Nc1ccc(Cc2ccc(NC(=O)CNCC(C)C)cc2)cc1,79.5% (inactive)
10,CC(Cc1cccc2ccccc12)C(N)=O (stereo not given),110% (inactive)
11,CC(C)(C)OC(=O)CC1(O)CCCCC1,94.5% (inactive)
12,NC1=CC(=O)C(=O)c2ccccc21,86.8% (inactive)
13,N#Cc1c(-c2ccccn2)[nH]c(=S)[nH]c1=O,110% (inactive)
14,O=C(CN1CCOCC1)Nc1ccc2ncnc(Nc3ccc(Oc4cccc(F)c4)c(Cl)c3)c2c1,-17.1% (active)
15,Oc1ccc(CSc2nnc(-c3ccc(Cl)cc3)n2-c2ccccc2)c2cccnc12,14.5% (inactive)
16,COc1ccc(-c2nc(N3CCCC3=O)sc2Br)cc1OC,94.8% (inactive)
17,COc1ccc(/C=C(/C(=O)N2CCCC2)c2cc(OC)c(OC)c(OC)c2)cc1,11.6% (inactive)
18,CCOC(=O)C1C(C(=O)OCC)C2C(=O)C3C(C(=O)OCC)C(C(=O)OCC)C3C(=O)C12 (stereo not given),98.5% (inactive)
19,O=C(O)CCCn1c(SCc2c(Cl)cccc2Cl)nc2ccsc2c1=O,-4.76% (active)
20,c1ccc(CCn2cccc2)nc1,114% (inactive)

row,SMILES,growth
1,CCSc1oc(C)nc1[P+](c1ccccc1)(c1ccccc1)c1ccccc1,-20.3% (active)
2,O=C1/C(=C/c2ccc([N+](=O)[O-])cc2)CN(C(=O)CCN2CCC(=NO)CC2)C/C1=C\c1ccc([N+](=O)[O-])cc1,-33.6% (active)
3,COc1cc(/C(=C2/O[C@@H]([C@H]3COC(C)(C)O3)[C@H]3OC(C)(C)O[C@@H]23)c2ccc3ccccc3c2)cc(OC)c1OC,51.2% (inactive)
4,COc1cc2oc(-c3cccc(N)c3)cc(=O)c2c(OC)c1OC,99.9% (inactive)
5,OCC1OC(n2ccc3c(NO)ncnc32)C(O)C1O (stereo not given),-88.8% (active)
6,CCN(c1cc(-c2ccc(CN3CCC(/C=C/S(=O)(=O)c4ccccc4)CC3)cc2)cc(C(=O)NCc2c(C)cc(C)[nH]c2=O)c1C)C1CCOCC1,55.9% (inactive)
7,Cc1ccc(OC(=O)c2ccccc2)cc1,107% (inactive)
8,CCOC(=O)NC(N)=O,105% (inactive) and 98.7% (inactive)
9,COc1cc2cc(Oc3ccc(NC(=O)Nc4cccc(C(F)(F)F)c4)cc3)c(C)nc2cc1OCCN1CCCCC1,-68.7% (active)
10,CCCC[P+](c1ccccc1)(c1ccccc1)c1ccccc1,-6.92% (active)
11,C=CCN(CCOC(=O)c1ccc([N+](=O)[O-])cc1)CCOC(=O)c1ccc([N+](=O)[O-])cc1,105% (inactive)
12,C=C(C)[C@@H]1CC[C@]2(C(=O)OCCOCCOCC[P+](c3ccccc3)(c3ccccc3)c3ccccc3)CC[C@]3(C)[C@H](CC[C@@H]4[C@@]5(C)CC[C@H](C)C(C)(C)[C@@H]5CC[C@]43C)[C@@H]12,-67.6% (active)
13,CNc1ccc(Cl)cc1S(=O)(=O)c1ccccc1[N+](=O)[O-],72.7% (inactive)
14,Nc1ccc(C2=Nc3cccc4cccc(c34)S2)cc1,0.26% (active)
15,O=C1CCc2c(sc3[nH]c(=S)n(-c4cc(C(F)(F)F)cc(C(F)(F)F)c4)c(=O)c23)C1,-14.2% (active)
16,O=c1c2ccccc2sc2c(NCCN3CCOCC3)nc3ccccc3c12,59.4% (inactive)
17,O=C(/C=C/C=C/c1ccccc1)c1ccco1,29.3% (inactive)
18,CCOc1cccc(/C=N/NC(=O)Cc2ccc(Nc3ccnc(C(F)(F)F)c3)cc2)c1O,1.86% (active)
19,O=C1/C(=C/c2ccc(F)cc2)Cc2ccccc21,96% (inactive)
20,COc1ccc2[nH]c(-c3ccccc3)cc2c1,96.9% (inactive)
